{"source": "ChEMBL document CHEMBL4513216", "about": "“Probing the Open Global Health Chemical Diversity Library for Multistage-Active Starting Points for Next-Generation Antimalarials” (ACS Infect Dis, 2020)", "note": "About 2,700 (4%) of roughly 68,000 compounds showed an effect of 50% or more. Only a selection was taken, and strong results are over-represented in it overall.", "data": [{"test_system": "Plasmodium berghei", "assay": "Screen against P. berghei liver stage (PbLuc), transformed with Luciferase, at 2uM", "type": "functional, HepG2", "conditions": "tested at 2 uM", "units": {"INHIBITION": "%"}, "values": [{"molecule": "Cn1nccc1-c1cccc(CC2CCN(S(C)(=O)=O)C2)n1", "note": "(configuration not stated)", "INHIBITION": -30.88}, {"molecule": "CN(C(=O)c1cc(F)ccc1F)[C@@H]1CC[C@@H](O)[C@@H]1O", "INHIBITION": 41.21}, {"molecule": "CCN1CCC(CNC(=O)C(c2ccccc2F)N(C)C)(N(C)C)CC1", "note": "(configuration not stated)", "INHIBITION": 46.58}, {"molecule": "CS(=O)(=O)NCC1CCCN(c2ccc(C#N)cn2)C1", "note": "(configuration not stated)", "INHIBITION": -0.3}, {"molecule": "Cc1cccc(C(=O)Nc2cccc3c2CCCC3)n1", "INHIBITION": -25.13}, {"molecule": "CC(C)c1nccn1C1CCCN(C(=O)c2ccc3nncn3c2)C1", "note": "(configuration not stated)", "INHIBITION": 72.31}, {"molecule": "CC(C)(Cn1cnc(-c2ccccc2)c1-c1ccco1)N1CCOCC1", "INHIBITION": -9.41}, {"molecule": "CN(Cc1nc2ccccc2s1)C1CCCN(c2cccnn2)C1", "note": "(configuration not stated)", "INHIBITION": 29.39}, {"molecule": "O=S(=O)(c1ccccc1)N1CCC2(CCCN2Cc2ccc(Cl)cc2)C1", "note": "(configuration not stated)", "INHIBITION": -28.17}, {"molecule": "COc1ccc(Oc2ncccc2C(F)(F)F)cc1CN1CCCC1", "INHIBITION": 20}, {"molecule": "O=C1CC(c2ccc(Cl)c(Cl)c2)c2c(n3ccsc3nc2=O)N1", "note": "(configuration not stated)", "INHIBITION": 24.44}, {"molecule": "O=C(CCc1nc(C2CC2)no1)c1ccccc1", "INHIBITION": 53.65}, {"molecule": "Cc1cccc2nc(CNC(=O)N3CCC(OCC4CC4)CC3)cn12", "INHIBITION": 38.2}, {"molecule": "Cc1ccc(CN2C[C@H]3C[C@H](C(=O)NCC4CC4)N(C)[C@H]3C2)o1", "INHIBITION": -13.53}, {"molecule": "CC(C)n1nc(CN2CCOCC2)c2c1CN(C(=O)c1ccno1)C2", "INHIBITION": 29.3}, {"molecule": "CCOc1ccc(Cl)cc1C1CCCN1", "note": "(configuration not stated)", "INHIBITION": -27.75}, {"molecule": "O=C(c1ccco1)N1CCC2(CCC(=O)N2Cc2cccc(F)c2)CC1", "INHIBITION": 33.16}, {"molecule": "C[C@@H]1CN(C2CCN(c3ccccc3F)CC2)C[C@]1(C)O", "INHIBITION": 43.44}, {"molecule": "CC(C)N1CC[C@H]2[C@H](C[C@@H](Cn3cncn3)N2c2nccs2)C1", "INHIBITION": 27.61}, {"molecule": "CN(C)C(=O)CN1CCOCC2(CCN(CC3CCOCC3)CC2)C1", "INHIBITION": 12.68}, {"molecule": "COCCN1CCOCC12CCN(c1cnccn1)CC2", "INHIBITION": 10.71}, {"molecule": "Cc1ccc(C)c(OC(C)C(=O)NCCNc2cccnc2)c1", "note": "(configuration not stated)", "INHIBITION": 33.36}, {"molecule": "Nc1cc(O)nc(CCNC(=O)CC[C@@H]2CCCN3CCCC[C@H]23)n1", "INHIBITION": 26.81}, {"molecule": "Cc1ccc(OCC(O)COC2CCOCC2)c(Cl)c1", "note": "(configuration not stated)", "INHIBITION": -2.35}, {"molecule": "CC(NC(=O)N1CCN(c2cccs2)CC1)c1ccc(C#N)cc1", "note": "(configuration not stated)", "INHIBITION": 16.79}, {"molecule": "N#Cc1nc(COc2ccc3c(c2)OCO3)oc1NC1CCCCC1", "INHIBITION": 66.74}, {"molecule": "CCn1nc(C)cc1C(=O)N1C[C@@H](CN(C)C)[C@@H](CO)C1", "INHIBITION": 31.31}, {"molecule": "Cc1ccc(C(=O)N2CCO[C@H]3[C@H](OCc4ccccn4)CC[C@@H]32)o1", "INHIBITION": 30.96}, {"molecule": "Cc1cnn(C2CCCN(C(=O)CCCNc3ncccn3)C2)c1", "note": "(configuration not stated)", "INHIBITION": -34.45}, {"molecule": "CCCN1CCN(S(=O)(=O)c2ccccc2OC)[C@H]2CS(=O)(=O)C[C@H]21", "INHIBITION": 52.45}, {"molecule": "COCC1(C(=O)N2CCC(c3nccn3CC3CC3)CC2)CCC1", "INHIBITION": 52.57}, {"molecule": "CCOC(=O)CC(C)Nc1nc(C2CCCC2)nc2c1cnn2C", "note": "(configuration not stated)", "INHIBITION": 57.64}, {"molecule": "O=C(COCC1CC1)N1CCCC(n2ccnc2)C1", "note": "(configuration not stated)", "INHIBITION": 67.53}, {"molecule": "CCCc1nnc(NC(=O)N2CCCC(NC(C)=O)C2)s1", "note": "(configuration not stated)", "INHIBITION": 52.08}, {"molecule": "CCCN1CCCC2(CCN(S(=O)(=O)c3cc(C)nn3CC)C2)C1=O", "note": "(configuration not stated)", "INHIBITION": 57.75}, {"molecule": "COc1ccc(C(=O)C2CCCN(c3cc(N)ncn3)C2)c(C)c1", "note": "(configuration not stated)", "INHIBITION": 16.32}, {"molecule": "CCCS(=O)(=O)N1CCN(c2cc(-n3cnc(C)c3C)nc(C)n2)CC1", "INHIBITION": 35.54}, {"molecule": "CCC1CN(Cc2cccc(C(=O)N(C)C)c2)CCN1CCOC", "note": "(configuration not stated)", "INHIBITION": 2.77}, {"molecule": "CN1CCCC(CCC(=O)NCCCn2ncc3ccccc32)C1", "note": "(configuration not stated)", "INHIBITION": 46.95}, {"molecule": "Cc1cc(F)ccc1N1CCC(N2C[C@@H](CN(C)C)[C@@H](CO)C2)CC1", "INHIBITION": 35.54}, {"molecule": "Cc1ccc(CC(=O)N2CCCCC2c2nc(C)cs2)cn1", "note": "(configuration not stated)", "INHIBITION": -39.92}, {"molecule": "CCN(CC)CCCNC(=O)c1nn(CC)cc1Cl", "INHIBITION": 24.34}, {"molecule": "NC(CC1CCCC1)c1ccccc1", "note": "(configuration not stated)", "INHIBITION": 10.24}, {"molecule": "O=C(CCn1ccc2cc(Br)ccc21)NCc1ccc(C(=O)O)cc1", "INHIBITION": -4.69}, {"molecule": "CN(Cc1n[nH]c2c1CCCC2)c1cc(N2CCOCC2)nc(N)n1", "INHIBITION": -32.88}, {"molecule": "CC(C(=O)Nc1ccnn1C(C)C)N1CCc2nn(C)c(=O)cc2C1", "note": "(configuration not stated)", "INHIBITION": -15.38}, {"molecule": "CN1CCC(c2cccc(CCC(=O)NCC(N)=O)n2)CC1", "INHIBITION": 7.64}, {"molecule": "CSCC(=O)N1CCC(Oc2cccc(C)c2)CC1", "INHIBITION": 10.91}, {"molecule": "FC(F)(F)c1ccc2nc([C@H]3CCN(C4CCC4)C3)[nH]c2c1", "INHIBITION": 2.22}, {"molecule": "Cc1noc(C(C)C)c1C(=O)NCc1ccc(N(C)C)c(F)c1", "INHIBITION": -9.17}, {"molecule": "Cc1nn(C)c(C)c1Cc1nc(N(C)C)no1", "INHIBITION": 20.71}, {"molecule": "Cc1nc(CN2CCC(C(=O)O)(n3ccc(-c4ccco4)n3)CC2)co1", "INHIBITION": -26.72}, {"molecule": "Cc1cc(C)n(C2CN(Cc3noc(-c4ccccc4)n3)C2)n1", "INHIBITION": 1.34}, {"molecule": "Cc1ccc(-n2cc3[nH]c(=O)[nH]n3c2=O)cc1", "INHIBITION": -15.37}, {"molecule": "CCC(O)CN1CCN(C(=O)c2sccc2C2CC2)CC1", "note": "(configuration not stated)", "INHIBITION": 34.97}, {"molecule": "CCN(Cc1cccc(C(=O)Nc2c(C)cnn2C)c1)[C@H]1COC[C@@H]1O", "INHIBITION": 20.36}, {"molecule": "COC(=O)CC(c1ccc(OC)c(OC)c1OC)c1c(O)n[nH]c1C", "note": "(configuration not stated)", "INHIBITION": -8.07}, {"molecule": "Cc1cc(C)c2c(N(C)CC3COCCO3)ncnc2n1", "note": "(configuration not stated)", "INHIBITION": 55.7}, {"molecule": "O=C(NCc1ccco1)[C@H]1C[C@@H]2CCN(c3nncs3)C[C@H]2O1", "INHIBITION": -2.66}, {"molecule": "CC(C)c1n[nH]c(C2CN(CCCS(C)(=O)=O)CCO2)n1", "note": "(configuration not stated)", "INHIBITION": 69.11}, {"molecule": "COCCN(Cc1nc2c(cnn2C)c(=O)[nH]1)Cc1ccco1", "INHIBITION": -16.42}, {"molecule": "CN1CCN(C(=O)Cc2cccc(F)c2)Cc2cccnc21", "INHIBITION": 26.09}, {"molecule": "CCC(CO)N(Cc1ccccn1)C(=O)c1ccc(C)c(Cl)c1", "note": "(configuration not stated)", "INHIBITION": 42.48}, {"molecule": "O=c1c(NCc2ccccn2)c(NCC(O)CN2CCOCC2)c1=O", "note": "(configuration not stated)", "INHIBITION": 15.02}, {"molecule": "CC(=O)NC(Cc1c[nH]c2cc(F)ccc12)C(=O)Nc1nncs1", "note": "(configuration not stated)", "INHIBITION": 59.94}, {"molecule": "Cn1nc(Cn2cccc2)c2c1CN(Cc1ccsc1)C2", "INHIBITION": -6.88}, {"molecule": "Cc1csc(CN(C)C(=O)Nc2cc(F)cc(N3CCCC3)c2)n1", "INHIBITION": 0.12}]}]}
